Assay results published in PubChem BioAssay (Tox21).
Results filed as inconclusive are left out. Active and inactive are the calls of the source. Unless noted, calls come from the whole dose curve.

What was measured:
[1] = Nuclear factor erythroid 2-related factor 2/antioxidant responsive element (Nrf2/ARE) small molecule agonists: qHTS cell viability counter screen in human keratinocytes (AID 1919968; active = well fitted curve in the direction sought with a large enough effect in the repeat runs; an effect the other way counts as inactive or inconclusive; note: nearly all actives have a fitted effect of over 55% in size)
Summary of the method: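 Viability counter-screen: KeratinoSens reporter cells, DMSO-delivered compounds, 23 h at 37 C, CellTiter-Fluor fluorescence.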

[2] = Nuclear factor erythroid 2-related factor 2/antioxidant responsive element (Nrf2/ARE) small molecule agonists: luciferase reporter gene qHTS assay in human keratinocytes (AID 1919969); note: nearly all actives have a fitted effect of over 35% in size
[3] = target: Gonadotropin-releasing hormone receptor (Homo sapiens) (UniProt P30968); experiment: Human gonadotropin-releasing hormone receptor (GnRHR) small molecule agonists, calcium flux assay in GnRHR-HEK293 cells (AID 1920063); note: nearly all actives have a fitted effect of over 35% in size
Summary of the method: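 Tox21-format agonist screen using human GnRHR-expressing HEK293 cells and a fluorescent calcium dye; kinetic 3-min fluorescence reading after compound addition, 15-point concentration series run in triplicate.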

[4] = target: KiSS-1 receptor (Homo sapiens) (UniProt Q969F8); experiment: Human kisspeptin (KISS1R) small molecule agonists, calcium flux assay in KISS1R-HEK293 cells (AID 1920064; active = well fitted curve in the direction sought with a large enough effect in the repeat runs; an effect the other way counts as inactive or inconclusive)
Summary of the method: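 Intracellular calcium mobilization in KISS1R-HEK293 cells was recorded by fluorescence (Ex/Em 480/540) for 3 min following compound addition to cells pre-loaded 1 h with calcium dye.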

[5] = G protein-coupled receptor (GPCR) small molecule agonists, calcium flux assay: HEK293 wild type cell line counter screen (AID 1920065)
Summary of the method: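 In this agonist-mode screen, ATP is the positive control and DMSO the vehicle. Cells grow 18 h before a 1 h dye incubation at 37 C; signal is taken at Ex/Em 480/540 over 3 min.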

[6] = p53 small molecule agonists, cell-based qHTS assay with human liver microsomes (AID 1963577);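 note: p53 response element beta-lactamase reporter cells with liver microsomes plus NADPH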
Summary of the method: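 With metabolic activation: human liver microsomes (0.5 mg/mL final) plus NADPH (0.5 mg/mL final) added alongside compounds to p53RE-bla cells; 16 h 37 C exposure; beta-lactamase read by LiveBLAzer fluorescence.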

[7] = p53 small molecule agonists, cell-based qHTS assay with rat liver microsomes (AID 1963578)
Summary of the method: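 Metabolic activation by rat liver microsomes and NADPH, each 0.5 mg/mL final, added right after compounds to p53RE-bla reporter cells (4,000/well, plated 5 h earlier). 16 h at 37 C, then LiveBLAzer substrate for 2 h at room temperature in the dark; fluorescence read-out.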

[8] = p53 small molecule agonists, cell-based qHTS assay with human liver microsomes: qHTS cell viability counter screen (AID 1963579); note: nearly all actives have a fitted effect of over 45% in size
Summary of the method: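 Metabolic activation used human liver microsomes and NADPH, both 0.5 mg/mL final, over 16 hours at 37 C on p53RE-bla cells (4,000/well). Cytotoxicity measured by CellTiter-Glo luminescence, 30 min at room temperature.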

[9] = p53 small molecule agonists, cell-based qHTS assay with rat liver microsomes: qHTS cell viability counter screen (AID 1963580); note: nearly all actives have a fitted effect of over 45% in size
Summary of the method: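 p53RE-bla HCT-116 cells (4,000/well) rested 5 h at 37 C, then given Tox21 compounds in DMSO with rat liver microsomes (0.5 mg/mL final) plus NADPH (0.5 mg/mL final) for 16 h at 37 C. Viability read by CellTiter-Glo luminescence after 30 min at room temperature.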

[10] = p53 small molecule agonists, cell-based qHTS assay: qHTS cell viability counter screen (AID 1963581); note: nearly all actives have a fitted effect of over 45% in size
Summary of the method: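 Compounds are pinned onto HCT-116 p53RE-bla cells and left 16 h at 37 C. Following the reporter FRET read, ATP is quantified by CellTiter-Glo luminescence after 30 min at room temperature.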

[11] = p53 small molecule agonists, cell-based qHTS assay (AID 1963582; active = well fitted activation curve with a large enough effect in the signal ratio in the repeat runs, not every such curve was filed as active; the % refers to the signal ratio)
Summary of the method: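 Agonist activity was scored from beta-lactamase FRET fluorescence in p53RE-bla cells treated 16 h at 37 C with compounds in DMSO, substrate incubation being 2 h at room temperature.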

[12] = target: 5-hydroxytryptamine receptor 2A (Homo sapiens) (UniProt P28223); experiment: 5-hydroxytryptamine receptor 2A (HTR2A) small molecule antagonists, cell-based qHTS assay (AID 1963586); note: nearly all actives have a fitted effect of over 45% in size
Summary of the method: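 Antagonist-mode intracellular calcium assay: DOI (4 nM) added after 5 min compound pre-incubation at room temperature to dye-loaded HTR2A-CHO cells. Fluorescence followed for 3 min, sampled every second.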

[13] = target: 5-hydroxytryptamine receptor 2A (Homo sapiens) (UniProt P28223); experiment: 5-hydroxytryptamine receptor 2A (HTR2A) small molecule agonists, cell-based qHTS assay (AID 1963587); note: nearly all actives have a fitted effect of over 30% in size
Summary of the method: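 HTR2A-CHO cells, plated 18 h at 37 C/5% CO2, dye-loaded 1 h at 37 C; compounds in DMSO added by pin tool (agonist mode). Intracellular calcium flux read as kinetic fluorescence on FDSS over 2 min at 1 s intervals.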

[14] = target: Muscarinic acetylcholine receptor M1 (Homo sapiens) (UniProt P11229); experiment: Cholinergic receptor muscarinic 1 (CHRM1) small molecule antagonists, cell-based qHTS assay (AID 1963588); note: nearly all actives have a fitted effect of over 40% in size
Summary of the method: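 CHRM1-CHO calcium-flux assay, antagonist mode. Cells were seeded 18 h, dye-loaded 1 h at 37 C and given compound for 5 min at RT, then acetylcholine was added at 50nM. FDSS fluorescence was read 3 min; 15 concentrations, three runs.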

[15] = target: Muscarinic acetylcholine receptor M1 (Homo sapiens) (UniProt P11229); experiment: Cholinergic receptor muscarinic 1 (CHRM1) small molecule agonists, cell-based qHTS assay (AID 1963589); note: nearly all actives have a fitted effect of over 35% in size
Summary of the method: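 Stable CHRM1-CHO cells (human receptor) were incubated 18 h, dye-loaded for 1 h at 37 C and exposed to test compounds for agonist activity, with calcium-dependent fluorescence followed kinetically.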

[16] = cAMP Responsive Elements (CRE) small molecule agonists, cell-based qHTS assay (AID 1963590)
Summary of the method: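 FRET-based beta-lactamase readout (LiveBLAzer B/G, 2 h RT) quantified CRE activation in HEK 293T CRE-bla cells after 3 h treatment with DMSO-dissolved compounds.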

[17] = cAMP Responsive Elements (CRE) small molecule antagonists, cell-based qHTS assay (AID 1963591; active = well fitted inhibition curve with a large enough effect in the signal ratio in the repeat runs, not every such curve was filed as active; the % refers to the signal ratio)
Summary of the method: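 qHTS in CRE-bla HEK 293T cells: compound in DMSO, then 0.25 uM NKH477 (final), 3 h at 37 °C/5% CO2; beta-lactamase FRET read-out after 2 h substrate incubation.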

[18] = target: Beta-2 adrenergic receptor (Homo sapiens) (UniProt P07550); experiment: Adrenergic beta2 receptor (ADRB2) small molecule antagonists, cell-based qHTS assay (AID 1963592); note: series mostly up to about 92 µM; nearly all actives have a fitted effect of over 50% in size
Summary of the method: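 Cells (CHO, stable ADRB2 overexpression) incubated 18-20hr at 37C; compounds added from DMSO; agonist mix (1nM isoproterenol, 100uM IBMX, 25uM Ro-20-1724) added; 0.5hr RT; d2-cAMP and anti-cAMP-cryptate added; 1hr RT; 665/615 nm read.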

[19] = target: D(2) dopamine receptor (Homo sapiens) (UniProt P14416); experiment: Dopamine D2 receptor (DRD2) small molecule agonists, cell-based qHTS assay (AID 1963594); note: nearly all actives have a fitted effect of over 35% in size
Summary of the method: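 HEK293 cells stably expressing DRD2 were cultured 24 h at 37 C, then given Ro20-1724 (0.1 mM final) and compounds for 10 min at room temperature. NKH477 (200nM) was then added for 30 min. cAMP was read by HTRF.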

[20] = target: D(2) dopamine receptor (Homo sapiens) (UniProt P14416); experiment: Dopamine D2 receptor (DRD2) small molecule antagonists, cell-based qHTS assay (AID 1963595; active = well fitted inhibition curve with a large enough effect in the signal ratio in the repeat runs, with a control signal flat; the % refers to the signal ratio)
Summary of the method: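 HTRF cAMP read-out at 665 and 620 nm emission (340 nm excitation). Antagonist mode: compounds were tested against 12 nM quinpirole in DRD2-HEK293 cells, with 200 nM NKH477 raising cAMP and 0.1 mM Ro20-1724 blocking its breakdown.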

Measured: Potency

Sequence of Gonadotropin-releasing hormone receptor (Homo sapiens) (P30968 whole entry, looked up): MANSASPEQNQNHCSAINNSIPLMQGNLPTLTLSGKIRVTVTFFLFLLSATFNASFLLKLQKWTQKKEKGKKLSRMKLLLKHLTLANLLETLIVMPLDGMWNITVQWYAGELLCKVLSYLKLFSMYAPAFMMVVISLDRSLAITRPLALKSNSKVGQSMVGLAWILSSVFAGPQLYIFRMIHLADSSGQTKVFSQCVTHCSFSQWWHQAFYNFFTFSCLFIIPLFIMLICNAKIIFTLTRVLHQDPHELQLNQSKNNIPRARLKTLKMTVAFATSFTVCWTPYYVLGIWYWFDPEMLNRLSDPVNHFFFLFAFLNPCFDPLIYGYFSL
Sequence of Muscarinic acetylcholine receptor M1 (Homo sapiens) (P11229 whole entry, looked up): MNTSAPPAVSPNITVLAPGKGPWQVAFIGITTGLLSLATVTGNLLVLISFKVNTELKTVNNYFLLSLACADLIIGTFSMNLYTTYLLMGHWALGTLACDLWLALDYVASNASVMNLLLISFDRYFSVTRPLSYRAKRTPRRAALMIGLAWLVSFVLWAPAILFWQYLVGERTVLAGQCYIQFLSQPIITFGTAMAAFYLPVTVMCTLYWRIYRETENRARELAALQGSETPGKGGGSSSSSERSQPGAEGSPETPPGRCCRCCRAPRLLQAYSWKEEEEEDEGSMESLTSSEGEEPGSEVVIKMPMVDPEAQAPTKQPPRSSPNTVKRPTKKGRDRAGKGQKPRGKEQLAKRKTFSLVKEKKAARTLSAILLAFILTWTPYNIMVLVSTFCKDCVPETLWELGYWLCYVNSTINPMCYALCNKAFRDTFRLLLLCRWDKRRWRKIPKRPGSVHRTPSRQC
Sequence of 5-hydroxytryptamine receptor 2A (Homo sapiens) (P28223 whole entry, looked up): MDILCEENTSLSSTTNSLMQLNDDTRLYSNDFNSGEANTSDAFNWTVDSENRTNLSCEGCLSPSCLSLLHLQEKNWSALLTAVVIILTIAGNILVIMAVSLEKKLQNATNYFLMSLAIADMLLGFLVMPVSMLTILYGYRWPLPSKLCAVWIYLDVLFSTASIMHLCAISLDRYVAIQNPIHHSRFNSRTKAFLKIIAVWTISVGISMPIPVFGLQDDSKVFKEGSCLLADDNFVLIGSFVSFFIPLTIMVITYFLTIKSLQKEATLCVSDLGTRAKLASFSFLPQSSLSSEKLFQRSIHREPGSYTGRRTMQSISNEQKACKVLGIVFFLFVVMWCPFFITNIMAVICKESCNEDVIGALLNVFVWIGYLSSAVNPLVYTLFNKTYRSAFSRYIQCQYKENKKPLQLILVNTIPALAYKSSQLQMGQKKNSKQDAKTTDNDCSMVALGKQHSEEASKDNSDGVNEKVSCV
Sequence of KiSS-1 receptor (Homo sapiens) (Q969F8 whole entry, looked up): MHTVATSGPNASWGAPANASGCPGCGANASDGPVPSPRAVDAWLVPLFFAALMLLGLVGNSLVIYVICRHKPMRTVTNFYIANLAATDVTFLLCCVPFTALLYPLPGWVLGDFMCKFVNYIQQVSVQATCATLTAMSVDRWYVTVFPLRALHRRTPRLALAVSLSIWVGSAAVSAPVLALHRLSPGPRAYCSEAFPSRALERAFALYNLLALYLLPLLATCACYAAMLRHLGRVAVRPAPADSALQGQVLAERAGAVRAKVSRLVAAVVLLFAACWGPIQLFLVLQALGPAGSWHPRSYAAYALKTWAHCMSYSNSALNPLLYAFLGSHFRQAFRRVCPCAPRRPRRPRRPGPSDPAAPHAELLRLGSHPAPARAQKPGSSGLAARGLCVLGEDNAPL
Sequence of Beta-2 adrenergic receptor (Homo sapiens) (P07550 whole entry, looked up): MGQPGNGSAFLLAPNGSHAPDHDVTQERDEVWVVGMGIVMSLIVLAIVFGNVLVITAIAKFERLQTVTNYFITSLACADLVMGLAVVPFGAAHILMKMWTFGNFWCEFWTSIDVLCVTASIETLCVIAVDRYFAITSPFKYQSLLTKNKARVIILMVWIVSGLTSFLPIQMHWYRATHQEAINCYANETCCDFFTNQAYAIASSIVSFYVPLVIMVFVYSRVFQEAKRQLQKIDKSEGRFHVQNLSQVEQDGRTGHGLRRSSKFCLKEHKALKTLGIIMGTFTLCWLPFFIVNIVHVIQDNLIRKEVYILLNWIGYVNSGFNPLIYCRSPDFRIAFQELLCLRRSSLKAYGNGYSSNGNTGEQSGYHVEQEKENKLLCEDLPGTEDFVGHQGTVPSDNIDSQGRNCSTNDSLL
Sequence of D(2) dopamine receptor (Homo sapiens) (P14416 whole entry, looked up): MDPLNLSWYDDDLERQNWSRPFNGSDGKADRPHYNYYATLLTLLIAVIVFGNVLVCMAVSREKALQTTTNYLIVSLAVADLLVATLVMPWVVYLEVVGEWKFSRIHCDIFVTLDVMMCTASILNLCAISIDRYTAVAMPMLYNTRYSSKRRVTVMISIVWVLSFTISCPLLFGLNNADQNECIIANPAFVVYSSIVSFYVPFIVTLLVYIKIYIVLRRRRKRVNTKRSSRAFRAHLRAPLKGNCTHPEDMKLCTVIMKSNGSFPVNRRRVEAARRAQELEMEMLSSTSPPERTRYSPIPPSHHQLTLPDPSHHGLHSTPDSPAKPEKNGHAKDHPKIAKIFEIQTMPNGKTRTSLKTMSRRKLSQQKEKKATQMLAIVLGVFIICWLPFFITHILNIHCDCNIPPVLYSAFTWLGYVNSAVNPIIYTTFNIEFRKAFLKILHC

Cc1ccc(C(C)C)c(O)c1
inactive: [1] | [2] | [3] | [4] | [5] | [6] | [7] | [8] | [9] | [10] | [11] | [12] | [13] | [14] | [15] | [16] | [17] | [18] | [19] | [20]

CCC(=O)/C=C/C1C(C)=CCCC1(C)C (centres undefined)
inactive: [1] | [2] | [3] | [4] | [5] | [6] | [7] | [8] | [9] | [10] | [11] | [12] | [13] | [14] | [15] | [16] | [17] | [18] | [19] | [20]

Cc1cc(C)c(O)c(C)c1
inactive: [1] | [2] | [3] | [4] | [5] | [6] | [7] | [8] | [9] | [10] | [11] | [12] | [13] | [14] | [15] | [16] | [17] | [18] | [20]

OCCOCCOCCO
inactive: [1] | [2] | [3] | [4] | [5] | [6] | [7] | [8] | [9] | [10] | [11] | [12] | [13] | [14] | [15] | [16] | [17] | [18] | [19] | [20]

O=C(Cl)c1cccc(C(=O)Cl)c1
inactive: [1] | [2] | [3] | [4] | [5] | [6] | [7] | [8] | [9] | [10] | [11] | [12] | [13] | [14] | [15] | [16] | [17] | [18] | [19] | [20]

CC(C)CC(=O)CC(C)C
inactive: [1] | [2] | [3] | [4] | [5] | [6] | [7] | [8] | [9] | [10] | [11] | [12] | [13] | [14] | [15] | [16] | [17] | [18] | [19] | [20]

OCC1CCCO1 (centres undefined)
inactive: [1] | [2] | [3] | [4] | [5] | [6] | [7] | [8] | [9] | [10] | [11] | [12] | [13] | [14] | [15] | [16] | [17] | [18] | [19] | [20]
